# From article PMC5540273 (PLoS ONE, 2017)
# Experiments:
# Conditions in all cases: concentration: 1 μM, replicates: in singlicate; n = 1
# [1] = tested on: MYO3A
# [2] = tested on: MYO3B
# [3] = tested on: T1, NDR1
# T1 construct: gene STK38
# [4] = tested on: NDR2
# [5] = tested on: NEK10
# [6] = tested on: NEK11
# [7] = tested on: NEK1
# [8] = tested on: NEK2
# [9] = tested on: NEK3
# [10] = tested on: NEK4
# [11] = tested on: NEK5
# [12] = tested on: NEK6
# [13] = tested on: NEK7
# [14] = tested on: NEK9
# [15] = tested on: T2, NIK
# T2 construct: gene MAP3K14
# [16] = tested on: T3, NIM1
# T3 construct: gene MGC42105
# [17] = tested on: NLK
# [18] = tested on: T4, OSR1
# T4 construct: gene OXSR1
# [19] = tested on: PAK1
# [20] = tested on: PAK2
# 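Note: KINOMEscan kinase panel screen.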
SMILES,%Inh [1] [%],%Inh [2] [%],%Inh [3] [%],%Inh [4] [%],%Inh [5] [%],%Inh [6] [%],%Inh [7] [%],%Inh [8] [%],%Inh [9] [%],%Inh [10] [%],%Inh [11] [%],%Inh [12] [%],%Inh [13] [%],%Inh [14] [%],%Inh [15] [%],%Inh [16] [%],%Inh [17] [%],%Inh [18] [%],%Inh [19] [%],%Inh [20] [%]
Cc1ccc(-c2nc(Nc3ccncc3)c3ccccc3n2)s1 [GSK189015],0,0,0,0,4,0,0,20,5,0,9,1,16,15,4,0,53,9,11,11
COc1ccc(Nc2nccc(N3CCC(NC(=O)C(C)c4ccc(Cl)cc4)CC3)n2)cc1 (stereo not shown) [GSK1379812],24,0,39,0,43,0,0,4,53,0,54,55,0,10,0,11,35,0,21,15
Nc1ncnc2occ(-c3ccc4c(c3)CCN4C(=O)Cc3cc(F)ccc3F)c12 [GSK2645446],26,0,11,0,1,2,0,70,0,0,22,0,0,4,17,8,0,0,0,4
O=C(Nc1n[nH]c2nc(-c3ccco3)c(Br)cc12)C1CCN(Cc2ccccc2)C1.O=C(O)[C@H](O)[C@@H](O)C(=O)O (stereo not shown) [SB-742034],17,7,8,17,0,1,0,5,47,8,0,1,11,0,0,0,0,5,3,35
COC(=O)c1cccc(NC(=O)NC2CCN(c3ccnc(Nc4ccc(OC)cc4)n3)C2)c1 (stereo not shown) [GSK1379746],1,0,0,0,24,8,0,0,14,0,23,0,0,0,8,53,35,0,0,0
O=C(Nc1n[nH]c2nc(-c3cccs3)c(Br)cc12)C1CC1 [SB-735297],8,0,11,16,0,0,0,0,0,0,0,0,13,0,0,0,0,0,0,39
COC(=O)C(NC(=O)NC1CCN(c2ccnc(Nc3ccc(F)cc3)n2)C1)c1ccccc1 (stereo not shown) [GSK1379712],0,0,14,32,0,0,2,0,9,0,6,0,0,16,4,37,2,0,0,1
Fc1ccc(-c2nc[nH]c2-c2ccncc2)cc1 [SB-217360],0,6,30,9,24,0,0,0,11,0,0,0,0,0,20,4,49,0,23,25
O=C(Nc1n[nH]c2cc(-c3ccsc3)ccc12)C1CC1 [SB-732932],12,0,18,0,0,41,0,21,24,3,0,12,6,0,26,5,46,27,9,45
COc1ccc2cc(-c3nc(-c4ccccc4C(C)C)[nH]c3-c3ccncc3)ccc2c1 [SB-660566],0,0,18,0,45,4,41,0,0,15,0,2,0,4,0,13,29,3,25,28
Cc1ccc(NC(=O)Nc2ccc(Cl)c(C(F)(F)F)c2)cc1-c1ccc(C(=O)Nc2ccncc2)cc1 [GSK1398470],60,0,23,0,2,0,0,23,2,17,11,12,2,20,0,0,21,35,19,19
